Compound activity deposited in PubChem by National Center for Advancing Translational Sciences (NCATS).
TGFb inhibitor = TGF-b pathway inhibition; Potency, µM (titrated, usually from 46.1 µM), inactives show at the highest dose activity, negative = inhibition, usual class: inhibitors; 410,000 compounds, 1.2% hits; HepG2 CAGA-GFP TGF-b/SMAD3 reporter, GFP fluorescence, 18 h; TGF-beta stimulated, 500 pg/mL final; note: potency is the fitted concentration of half-maximal effect; % is set by controls: 0 for no effect and ±100 for the full control effect; nearly all actives have a fitted effect of over 65% in size
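Using HEPG2 CAGA-GFP reporter cells at 1000 cells/well, we pinned test compounds, stimulated with recombinant TGF-beta (500 pg/mL final) and measured total well GFP after 18 h.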
TDP1 inh = TDP1 (human) enzyme inhibition; Q9NUW8; recombinant TDP1, AlphaScreen DNA substrate cleavage; Potency, µM (top dose mostly 130 µM), inactives show top-dose activity change, negative = inhibition, actives largely listed as inhibitors; 350,000 compounds, 0.28% hits; note: potency is the fitted concentration of half-maximal effect; % is set by controls: 0 for no effect and ±100 for the full control effect; nearly all actives have a fitted effect of over 40% in size
Target sequence (Q9NUW8 whole entry, looked up): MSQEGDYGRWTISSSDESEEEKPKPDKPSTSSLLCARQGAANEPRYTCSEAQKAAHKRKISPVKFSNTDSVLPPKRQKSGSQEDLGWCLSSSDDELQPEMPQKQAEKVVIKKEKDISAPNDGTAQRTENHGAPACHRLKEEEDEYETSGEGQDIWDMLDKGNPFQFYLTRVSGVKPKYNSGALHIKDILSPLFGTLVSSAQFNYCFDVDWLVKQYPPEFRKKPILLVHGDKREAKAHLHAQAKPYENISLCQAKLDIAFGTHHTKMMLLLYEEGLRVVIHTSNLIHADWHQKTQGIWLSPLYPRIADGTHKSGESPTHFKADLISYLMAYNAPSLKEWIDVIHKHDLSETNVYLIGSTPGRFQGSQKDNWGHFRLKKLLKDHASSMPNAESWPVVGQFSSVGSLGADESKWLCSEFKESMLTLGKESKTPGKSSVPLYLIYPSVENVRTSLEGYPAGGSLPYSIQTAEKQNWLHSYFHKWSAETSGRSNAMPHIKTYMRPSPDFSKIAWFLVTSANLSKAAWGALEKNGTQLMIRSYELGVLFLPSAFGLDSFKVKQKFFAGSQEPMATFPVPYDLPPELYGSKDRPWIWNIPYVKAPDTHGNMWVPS
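Recombinant E. coli-expressed Tdp1 (1 nM) preincubated with compound 15 min at RT, then 5'-biotin/3'-phosphotyrosine-FITC DNA substrate (15 nM) added for 5 min. AlphaScreen beads (10 ug/ml) added, 10 min RT; tyrosine-FITC cleavage read as signal loss.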
IL-1B inflam inh = inhibitors of inflammasome signaling (IL-1 beta secretion); activity change, % at 57.5 µM; THP-1 LPS/ATP IL-1B secretion, AlphaLISA, 16 h; active compounds read low; 360,000 compounds, 4.7% hits; in the data active = activity change below about -50%; inconclusive = mostly about -30% to -49%; note: % is set by controls: 0 for no effect and ±100 for the full control effect
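Secreted IL-1B measured by AlphaLISA bead assay after 16 h compound exposure of THP-1 cells; compounds (final up to 57.5 uM) added 1 h before LPS (250 ng/mL) and ATP (1.25 mM) stimulation; lower signal means less secretion.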
TDP1 cell CPT = DT40-hTDP1 cell growth loss with CPT; chicken DT40 Tdp1-/-;hTDP1 cells + 20 nM CPT, ATP luminescence, 48 h; Potency, µM (series often up to 46.2 µM), inactives show top-dose activity change, negative = growth inhibition, usual class: inhibitors; 420,000 compounds, 12% hits; AID 686979; note: potency is the fitted concentration of half-maximal effect; % is set by controls: 0 for no effect and ±100 for the full control effect; nearly all actives have a fitted effect of over 55% in size
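Cell growth measured by CellTiter-Glo luminescence after a minimum 48 h, 37 C compound exposure with 20 nM CPT in Tdp1-knockout DT40 cells stably expressing hTDP1, seeded 400/well; qHTS titration format.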
DT40 TDP1 no CPT = qHTS for Inhibitors of human tyrosyl-DNA phosphodiesterase 1 (TDP1): qHTS in cells in absence of CPT; DT40 Tdp1-/- hTDP1 cells, no CPT, ATP luminescence, 48 h; Potency, µM (titrated, usually from 46.2 µM), inactives show at the highest dose activity change, negative = growth inhibition, hits mostly inhibitors; 420,000 compounds, 15% hits; note: potency is the fitted concentration of half-maximal effect; % is set by controls: 0 for no effect and ±100 for the full control effect; nearly all actives have a fitted effect of over 55% in size
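Compound effects on proliferation are scored in DT40 Tdp1-/-;hTDP1 cells in the absence of CPT. ATP levels (CellTiter-Glo luminescence) are recorded after a ≥48 hr, 37 °C incubation.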
HepG2 viability = counter-screen for TGF-b inhibitors: cytotoxicity in HepG2 cells; HepG2 CAGA-GFP viability, ATP luminescence, 18 h; Potency, µM (series often up to 46.1 µM), without a hit: at the highest dose activity change, negative = cytotoxicity, hits mostly cytotoxic; 410,000 compounds, 0.76% hits; AID 588856; note: potency is the fitted concentration of half-maximal effect
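HepG2 CAGA-GFP cells (1000/well, DMEM with 1% FBS) received compound, then TGF-beta at 500 pg/mL final, and were incubated 18 hours at 37 degrees C. Viability was read by CellTiter-Glo luminescence. Media-only wells were set as complete cell-killing and DMSO as no toxicity.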
Starred values were filed as active, the others as inactive; ? = inconclusive; / = no result shown; [ ] = dose if it differs, or a comment. An excerpt weighted towards active compounds, which were near 18% of everything screened. Unless noted, calls come from the whole dose curve; as a rule, active = well fitted curve in the direction sought with a large enough effect; inconclusive = small, poorly fitted or top-dose-only effect, or another doubt; inactive = no such curve, though single readings can be large; an effect the other way counts as inactive or inconclusive.

SMILES	TGFb inhibitor	TDP1 inh	IL-1B inflam inh	TDP1 cell CPT	DT40 TDP1 no CPT	HepG2 viability
CC(=O)c1c(C)[nH]c(C(=O)Nc2ccc(N3CCCCCC3)cc2)c1C	4%	/	3	?	?	-1%
C/C=C1\NC(=O)[C@H](C)NC(=O)[C@@H](NC(=O)[C@H](Cc2ccc(O)cc2)NC(=O)[C@@H](NC(=O)/C(C)=C/C)C(C)C)[C@@H](C)OC(=O)[C@H](CC(C)C)NC(=O)[C@@H](CCC(=O)O)NC1=O	-1%	/	29	3%	17%	1%
CCc1ccc(S(=O)(=O)NCc2ccc(C(=O)NCCN(Cc3ccccc3)C(C)C)cc2)cc1	?	/	-12	21µM*	13µM*	-30%
O=S(=O)(c1ccc2nc(-c3ccccc3)[nH]c2c1)N1CCN(c2cccc(Cl)c2)CC1	-11%	3%	24	2%	?	-26%
Cc1cc(Cl)nc2ccccc12	0%	/	/	3%	-3%	-19%
O=c1c2cc3c(cc2nc2sc(Nc4ccc(F)c(Cl)c4)nn12)OCO3	26%	0%	/	-14%	-1%	3%
COc1ccc(/C=C\c2onc(C)c2S(=O)(=O)N2CCC(C(=O)Nc3cccc(C)c3C)CC2)cc1	-2%	-5%	/	?	-14%	-14%
CC1CCN(S(=O)(=O)CCNC(=O)c2ccc(F)cc2)CC1	2%	0%	15	-6%	0%	4%
CC(=O)Nc1cc([N+](=O)[O-])cc(NC(C)=O)c1NC(C)=O	23%	/	/	7.1µM*	?	0%
COCCn1c(SCc2cccnc2)nnc1-c1c[nH]c2ccccc12	0%	-5%	-4	-1%	0%	1%
Cc1ccc2nc(Cl)c3cc(C(=O)NCCCN(C)Cc4ccccc4)sc3c2c1	?	1%	/	?	10µM*	13µM*
COc1cc(-c2cc(NC=O)c3ncc(-c4cccc(C(F)(F)F)c4)n3c2)cc(OC)c1OC	2%	/	-28	8.2µM*	10µM*	-21%
Cc1ccc(NS(=O)(=O)c2ccc(OCC(=O)NCc3ccncc3)cc2)cc1	-21%	3%	18	-3%	-9%	-1%
Oc1ccc(Cl)cc1CNCC1CCCCC1	-8%	1%	-64*	15µM*	?	-6%
Cc1nnsc1C(=O)N1CCCC(Nc2ccc(F)c(F)c2)C1 (stereo not drawn)	-3%	1%	0	-3%	3%	1%
CCc1nn(CCCC(=O)N2CCN(c3cc(Cl)ccc3C)CC2)c(=O)c2cc3occc3n12	?	-3%	/	?	23µM*	-28%
Cc1cc(=O)[nH]c2cc(O)ccc12	0%	3%	23	5%	4%	-45%
Cc1occc1C(=O)Nc1cccc(-c2nc(CNC(=O)c3ccc(N4CCCCC4)cc3)c(C)o2)c1	/	/	/	?	18µM*	/
Cc1ccc(S(=O)(=O)NCc2ccccc2)cc1C(=O)N(C)CC(=O)Nc1c(Cl)cccc1Cl	-13%	/	-13	23µM*	?	-20%
CCOC(=O)C1(C)C=C(Nc2cccc(C)c2)C(=O)N1c1ccccc1 (stereo not drawn)	-8%	/	/	?	18µM*	-22%
CC(=O)Nc1nc(-c2ccc3c(c2)CC(C)N3C(=O)C2CC2)c(C)s1 (stereo not drawn)	-22%	/	-12	1.2µM*	2.1µM*	-8%
CCN(CC)S(=O)(=O)c1cccc(NC(=O)C(=O)c2c(-c3ccccc3)cc3ccccn23)c1	-12%	-1%	29	?	23µM*	-10%
C[C@@H]1O[C@@H](OC2O[C@@H](COc3cc(O)c4c(=O)cc(-c5ccc(O)cc5)oc4c3)[C@@H](O)[C@@H](O)[C@@H]2O)[C@H](O)[C@H](O)[C@H]1O (stereo partly drawn)	/	5%	/	/	/	/
O=C(CC1(O)C(=O)Nc2cc(Cl)cc(Cl)c21)c1ccncc1 (stereo not drawn)	?	-3%	-100*	?	?	-106%
COc1ccc(CN(Cc2cccn2C)S(=O)(=O)c2ccc(F)cc2)cc1	4%	10%	-14	-5%	?	-12%
SMILES	TGFb inhibitor	TDP1 inh	IL-1B inflam inh	TDP1 cell CPT	DT40 TDP1 no CPT	HepG2 viability
CN1CCN(C(=O)CCN2C(=O)/C(=C\c3ccccc3F)SC2=S)CC1	?	7%	-51*	-104%	?	-73%
CC(=O)OC1(C(C)=O)CCC2C3CC(C(F)(F)F)C4=CC(=O)CCC4(C)C3CCC21C (stereo not drawn)	-5%	/	-94*	?	13µM*	-11%
CN=c1scc(C)n1/N=C/c1ccc(O)cc1O	-17%	8%	-3	?	?	-17%
CCC(c1nnnn1C(C)(C)C)N1CCN(c2cc(Cl)ccc2C)CC1 (stereo not drawn)	-3%	0%	-6	?	16µM*	-30%
COc1ccc(NC(=O)N2CCN(c3ccc([N+](=O)[O-])cc3)CC2)cc1OC	10%	5%	?	?	18µM*	0%
COc1ccc(-c2ccccc2C2NC(C(=O)O)CCC2C)cc1 (stereo not drawn)	/	6%[21 µM]	/	/	/	/
Cc1ccc(-c2nnn3c2nc(NC2CCC(C)CC2)c2ccccc23)cc1 (stereo not drawn)	19%	1%	/	-12%	?	-1%
CCN(c1ccccc1)S(=O)(=O)c1ccc(OC)c(NC(=O)C2CCC2)c1	?	-4%	-5	?	?	-34%
Cc1c(Cl)cccc1NC(=O)CCn1cnnn1	-12%	3%	/	-16%	0%	-7%
CCOC(=O)N1CCN(C(=O)C(NC(=O)c2ccc(CC)cc2)C(C)C)CC1 (stereo not drawn)	-6%	9%	-19	8.2µM*	5.8µM*	-31%
Cc1c(C(=O)NCc2ccc(F)cc2)sc2nc(-c3ccccc3)cn12	-3%	4%	/	18µM*	?	-2%
O=C(NS(=O)(=O)Nc1ccc(Br)cn1)c1c[nH]c2ccccc12	5%	9%	27	-3%	8%	13%
COCC(C)NC(=O)NC1(C(F)(F)F)Oc2ccc(Cl)cc2O1 (stereo not drawn)	-17%	-5%	58	13µM*	13µM*	-42%
O=C(Nc1ccc(Cl)c(S(=O)(=O)Nc2ccccc2Cl)c1)c1cccs1	?	3%	-93*	-13%	?	3%
O=C(Nc1nc(-c2ccccc2)cs1)C1CCCN(S(=O)(=O)c2ccccc2)C1 (stereo not drawn)	?	-3%	-8	6.5µM*	6.5µM*	-23%
CCOC(=O)C1=CC[C@@H](c2ccccc2Cl)N(S(=O)(=O)c2ccc(C)cc2)[C@H]1C(=O)OCC	?	-1%	-1	?	21µM*	-25%
CC(=O)c1ccc(NC(=O)c2ccc3c(c2)N(Cc2cccc(Cl)c2)C(=O)c2ccccc2S3=O)cc1 (stereo not drawn)	9%	0%	/	?	?	4%
